The values below come from PubChem BioAssay AID2029 (NMMLSC, 2009).

Values joined by “and” are separate entries in the source; they are usually repeats but may differ in a detail not shown here. Equal entries are not always repeated. Screen size: about 320,000 compounds; about 210 (0.066%) were called active.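 Rule for the calls: active = GFP response relative to DMSO above a set limit, near the screen mean plus 3 SD (cut at about 150% in these data); inconclusive = Fewer than 70 cells measured for a yeast strain; inactive = the rest.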 The entries come from a sample that favours actives as a whole.

The test is described as follows: modulators of CIT2-GFP expression in yeast, primary screen, S. cerevisiae, GFP fusion, multiplex flow cytometry, MLPCN library (AID 2029).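 Note: ratio of well median GFP fluorescence to mean of DMSO wells on the plate.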 The settings on record: S. cerevisiae CIT2-GFP strain, 3 h, at 10 µM, hits give high values, 100 means same as DMSO wells. On the technique in general: A flow cytometer gives signals particle by particle.
Regarding `COc1ccccc1C(=O)NCCC(=O)NC1=NCCS1`, the GFP response vs DMSO is 105% (inactive).

For the compound `COc1ccc(Nc2cc(Sc3ccc(OC)cc3)ncn2)cc1`, the GFP response vs DMSO was 86.2% (inactive).

In the case of `COc1cc(OC)cc(-c2c(C#Cc3ccsc3)c3cc(-c4ccc(SC)cc4)ccc3n2C)c1`, the GFP response vs DMSO was 109% (inactive).

For the compound `COc1ccc(-n2nnc3c(=O)n(CC(=O)N4CCC(Cc5ccccc5)CC4)cnc32)cc1`, the GFP response vs DMSO is 89.3% (inactive).

On to `CCCOc1ccc(C2NC(=O)NC(c3ccccc3)=C2C(C)=O)cc1OCC` (configuration not stated), for which the GFP response vs DMSO is 98.7% (inactive).

Consider `Cc1ccc(NC(=O)CN(C)C(=O)COC(=O)C(C)(C)Oc2ccc(Cl)cc2)cc1`, for which the GFP response vs DMSO was 109% (inactive).

In the case of `Cc1ccccc1NC(=O)CSC(=O)c1ccccc1`, the GFP response vs DMSO was 102% (inactive).

As to `O=C(Nc1ccc(-c2cscn2)cc1)C1CCCN(Cc2ccc(CO)o2)C1` (configuration not stated), the GFP response vs DMSO was 97.5% (inactive).

Regarding `COCCCNS(=O)(=O)c1cccc(S(=O)(=O)c2cccc(S(=O)(=O)NCCCOC)c2)c1`, the GFP response vs DMSO was 115% (inactive).

Take `CCCCn1c(N)c(N2CCOCC2)c(=O)n(CC(=O)NCCc2ccccc2)c1=O`: the GFP response vs DMSO was 105% (inactive).

For `Cc1cc(N=Nc2ccc3ccccc3c2)ccc1O`, the GFP response vs DMSO was 97.3% (inactive).

On to `CC(C)c1ccc2c(c1)c(SC(C)(C)C)c(CC(C)(C)C(=O)O)n2Cc1ccc(Cl)cc1`, for which the GFP response vs DMSO is 112% (inactive) and 88.8% (inactive).

`Cc1cc(NC(=O)/C=C/C(=O)N(CC(=O)NC2CCCC2)c2ccc(F)cc2)no1`: the GFP response vs DMSO is 96.7% (inactive).

Regarding `COc1ccc(C)cc1Nc1n[n+](-c2ccccc2)c(-c2cccc(Cl)c2Cl)s1`, the GFP response vs DMSO is 112% (inactive).

For `O=S(=O)(c1ccc(Br)cc1)n1ccc2ccccc21`, the GFP response vs DMSO was 77.6% (inactive).

Regarding `CCc1ccc2[nH]c(=O)c(Cc3ccccc3)c(O)c2c1`, the GFP response vs DMSO is 105% (inactive).

Take `CC(=O)N1CC2(C)CN(C(C)=O)CC(C)(C1)C2=O`: the GFP response vs DMSO was 107% (inactive).

Take `CC(C)(C)OC(=O)NCCCCCNC(=O)c1[nH]cnc1C(=O)Nc1nccs1`: the GFP response vs DMSO is 104% (inactive).

Turning to `O=S(=O)(c1ccc(F)cc1)N1CCN=C1SCc1cccc(F)c1`, the GFP response vs DMSO was 104% (inactive).

For `COc1ccccc1C(CNC(=O)c1ccc(C)c(S(=O)(=O)N2CCCCC2)c1)N(C)C` (configuration not stated), the GFP response vs DMSO was 97.1% (inactive).

As for `Oc1cccc2ccc(/C=C/c3ccc(Br)s3)nc12`, the GFP response vs DMSO is 98.5% (inactive).

For the compound `CCn1c(/C=C/Nc2ccccc2)[n+](CC)c2ccc(C(=O)OCC(F)(F)F)cc21`, the GFP response vs DMSO was 97.8% (inactive).

Turning to `COc1cc(CO)c(C2(CO)CCCC2)cc1OC`, the GFP response vs DMSO was 94.8% (inactive).

For `CCOc1ccc(Nc2nc(Cc3nnc(SCC(=O)c4ccc(C)cc4)o3)cs2)cc1`, the GFP response vs DMSO is 89.8% (inactive).

As for `O=C(N/C(=C\c1ccc([N+](=O)[O-])cc1)C(=O)N1CCOCC1)c1cccc(Br)c1`, the GFP response vs DMSO was 100% (inactive).

Turning to `O=C(NCC(F)(F)F)Nc1nnc(C(F)(F)F)s1`, the GFP response vs DMSO is 97.4% (inactive).

For the compound `CN(c1ccccc1)c1ccc(/C=c2\s/c(=C(/C#N)C(=O)C(C)(C)C)n(Cc3ccco3)c2=O)cc1`, the GFP response vs DMSO is 352% (active).
